Compound activity as filed in PubChem BioAssay.
MITF inh = MITF inhibitors, primary screen, biochemical, AlphaScreen, human; Microphthalmia-associated transcription factor (Homo sapiens), O75030; AlphaScreen MITF homodimerization, bead proximity signal; inhibition, % at 2.6 µM; hit rate 0.91% among 650,000; in the data active = inhibition above about 50%
Target sequence (O75030 whole entry, looked up): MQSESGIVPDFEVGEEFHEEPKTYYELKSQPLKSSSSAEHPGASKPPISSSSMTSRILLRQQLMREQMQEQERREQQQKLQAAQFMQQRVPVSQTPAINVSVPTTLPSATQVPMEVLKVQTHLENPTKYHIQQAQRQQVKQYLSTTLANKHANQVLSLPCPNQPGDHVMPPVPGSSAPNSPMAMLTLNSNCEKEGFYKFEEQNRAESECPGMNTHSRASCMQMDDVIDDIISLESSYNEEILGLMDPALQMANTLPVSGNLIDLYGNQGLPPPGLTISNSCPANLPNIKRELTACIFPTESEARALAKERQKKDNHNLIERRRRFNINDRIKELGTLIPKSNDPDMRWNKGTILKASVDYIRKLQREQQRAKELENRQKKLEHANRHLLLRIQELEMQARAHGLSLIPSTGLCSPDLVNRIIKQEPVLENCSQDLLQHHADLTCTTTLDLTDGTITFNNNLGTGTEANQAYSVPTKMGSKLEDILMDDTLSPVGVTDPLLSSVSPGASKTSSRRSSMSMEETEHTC
FBW7 act = FBW7 E3 ligase activators, primary screen, biochemical, AlphaScreen, human; F-box/WD repeat-containing protein 7 (Homo sapiens), Q969H0; AlphaScreen FBW7–phospho-cyclin E peptide binding, activator screen; normalized activity (activation), % at 26.1 µM; hit rate 0.13% among 650,000; AID 1259310, 2017; in the data active = normalized activity above about 1.9%;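 note: purified mutant Fbw7 with reduced substrate affinity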
GPR151 ag = activators of human GPR151, primary screen, cell-based, PathHunter beta-arrestin, luminescence; G-protein coupled receptor 151 (Homo sapiens), Q8TDV0; PathHunter beta-arrestin GPR151 cells; activation, % at 11.2 µM; hit rate 1% among 650,000; in the data active = activation above about 4.9%
TEAD-YAP inh = TEAD-YAP interaction inhibition, primary screen, TEAD-YAP interaction inhibitor project, luminescence, HEK-TIYL cells; TEAD-Gal4/YAP UAS-luciferase luminescence; inhibition, % at 9.12 µM; AID 1259422, 2018; hit rate 1.4% among 640,000; in the data active = inhibition above about 32%
GPR151 confirm = GPR151 activators, triplicate retest, confirmation, cell-based, PathHunter beta-arrestin, luminescence. shares compounds with GPR151 ag. 6,700 tested, under 10 active. activation, % at 11.2 µM. GPR151 PathHunter beta-arrestin cells, 90 min; % of EA-reagent control over plate median;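 active = mean percent activation across replicates above the confirmation screen cutoff of 4.91%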
GPR119 counter = GPR119 activators in beta-arrestin cells, counter-screen for GPR151 activator project, cell-based, PathHunter beta-arrestin, luminescence, triplicate | shares compounds with GPR151 ag | 90 min; 0 = compound-well median, 100 = enzyme-acceptor control | activation, % at 11.2 µM | hit rate 0.3% among 6,700;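 active = mean percent activation in the counterscreen above 29.09%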;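 note: counterscreen on off-target GPR119 to flag nonselective hits from the GPR151 activator screen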
Numbers stand for hits; – = inactive; · = no result given; ! = repeats disagree. In the library only some 3.5% were active in any assay of this set; here they are far more common.

SMILES | MITF inh | FBW7 act | GPR151 ag | TEAD-YAP inh | GPR151 confirm | GPR119 counter
O=C(NN1C(=O)C2C(c3ccccc3)C=CC(c3ccccc3)C2C1=O)c1ccncc1 (stereo unspecified) | – | – | 6.1 | – | – | –
O=C(Cc1ccc(F)cc1)NCC1(c2cccs2)CCOCC1 | – | – | – | – | · | ·
O=C(CCl)Nc1c(C(O)(C(F)(F)F)C(F)(F)F)ccc2ccccc12 | – | – | – | – | · | ·
Nc1ccc(S(=O)(=O)Nc2nccc(/C=C/c3ccc4c(c3)OCO4)n2)cc1 | – | – | – | – | · | ·
CCOc1ccc(C(=O)N2CCC(c3ncncc3-c3ccncc3)CC2)o1 | – | – | 18 | – | – | –
O=C(On1c(-c2ccc(F)cc2)nc2ccccc2c1=O)c1ccc(Cl)cc1 | – | – | 5.1 | – | – | –
CC(C)C(=O)N=C1SC2CS(=O)(=O)CC2N1c1cccc(C(F)(F)F)c1 (stereo unspecified) | – | – | 7.5 | – | – | –
CCOc1ccccc1-n1c(=S)sc2c(=O)n(-c3ccc(F)cc3)c(SCC(=O)NCc3ccco3)nc21 | – | – | 5.4 | – | – | –
O=C1CCCN1CCn1cnc2c(Nc3ccc(N4CCOCC4)cc3)nc(-c3csc4ccccc34)nc21 | – | – | – | – | · | ·
CCC1CN(CCC(=O)NCCc2nc3ccccc3[nH]2)Cc2cc(OC)ccc2O1 (stereo unspecified) | – | – | 7.0 | – | – | –
C=CCNC(=S)NNC(=O)COc1ccc2cc(Br)ccc2c1 | – | – | 9.7 | – | – | –
CSC1=NSC2=NC(=O)/C(=C\c3ccc([N+](=O)[O-])cc3)C(=N)N12 | – | – | 10.5 | – | – | –
COc1ccc(-n2cc(-c3ccccc3)c3c(NCc4ccc5c(c4)OCO5)ncnc32)cc1 | – | – | 6.1 | – | – | –
Cc1cccc(NC(=O)C2COc3ccccc3O2)n1 (stereo unspecified) | – | – | – | – | · | ·
O=C(Nc1nccs1)c1cn(-c2ccccc2)nc1-c1ccc(Br)cc1 | – | – | – | – | · | ·
CCOc1ccc(S(=O)(=O)NC2CCCCC2)cc1 | – | – | 5.3 | – | – | –
COC(=O)c1cn(NC(=O)Cc2ccc([N+](=O)[O-])cc2)c(=O)c2ccccc12 | – | – | – | – | · | ·
CN1CCOc2cc(S(=O)(=O)NCCc3ccc(Cl)cc3)ccc21 | – | – | – | – | · | ·
Cc1ccc(C2C3=C(Nc4c2c(=O)[nH]c(=O)n4C)c2ccccc2C3=O)cc1 (stereo unspecified) | – | – | – | – | · | ·
CCc1cc(-c2n[nH]c(C)c2-c2nc(C)cs2)c(O)cc1OC | – | – | 8.0 | – | – | –
O=S(=O)(NCCCN1CCCCCC1)c1ccc(Cl)s1 | – | – | – | – | · | ·
Cc1ccc(C)c(NC(=O)CN2CCC(c3nc4ccccc4[nH]3)CC2)c1 | – | – | 6.0 | – | – | –
c1ccc(CNc2ccnc3c(-c4cc5ccccc5o4)cnn23)nc1 | – | – | – | – | · | ·
CC1(C)C2CC[C@]3(C)C(C(=O)C=C4[C@@H]5C[C@@](C)(C(=O)O)CC[C@]5(C)CC[C@]43C)[C@@]2(C)CC[C@@H]1OC(=O)CCC(=O)O (stereo partly specified) | – | – | 5.2! | – | – | –
COc1ccc(CNC(=O)CN(C)S(=O)(=O)c2ccc(Cl)cc2)cc1 | – | – | 5.4 | – | – | –
SMILES | MITF inh | FBW7 act | GPR151 ag | TEAD-YAP inh | GPR151 confirm | GPR119 counter
COCCn1c(=S)[nH]c2cc(C(=O)NCCN(C)C)ccc2c1=O | – | – | – | – | · | ·
CCOc1ccccc1-n1c(=S)sc2c(=O)n(-c3ccccc3)c(SCC3OCCO3)nc21 | – | – | – | – | · | ·
COc1cccc(OC)c1C(=O)N1CCCCCC1 | – | – | – | – | · | ·
CCCCOC(=O)c1ccc(NC(=O)c2ccc(C3CCCCC3)cc2)cc1 | – | – | 7.2 | 33 | – | –
O=C1C(C=NCc2ccc(Cl)cc2)=C(O)c2ccccc21 | – | – | – | – | · | ·
O=C(/C=C/c1cccs1)N(Cc1ccncc1)c1nc2c(F)cccc2s1 | – | – | – | – | · | ·
O=C(Nc1cccc(-c2ccc(F)cc2)c1)C1CCCN(C(=O)C2CCOCC2)C1 (stereo unspecified) | – | – | – | – | · | ·
CCC1CN(CCNC(=O)CC2CCCC2)Cc2cc(OC)ccc2O1 (stereo unspecified) | – | – | 6.9 | – | – | –
Cc1ccc(C(=O)Nc2ccc3oc(-c4ccncc4)nc3c2)cc1C | – | – | 4.9 | – | – | –
COCCn1c(SCc2ccc(Cl)cc2)nnc1C(C)C | – | – | – | – | · | ·
Cc1c(C(=O)OCC(=O)c2ccc(Cl)cc2)cccc1[N+](=O)[O-] | – | – | – | – | · | ·
COc1cccc(-c2ccc(N3CCN(C)CC3)nc2)c1 | – | – | – | – | · | ·
O=c1c2cc(NC(=S)NCCN3CCOCC3)ccc2nc2n1CCCCC2 | – | – | – | – | · | ·
Cc1ccc(-n2[nH]c(C)c(C=Nc3ccc(I)cc3)c2=O)cc1C | – | – | – | – | · | ·
CC1=C(C(=O)Nc2ccc(F)cc2)C(c2ccccc2Br)NC(=O)N1 (stereo unspecified) | – | – | 5.1 | – | – | –
Cc1ccc(-c2csc(NC(=O)c3ccccc3NS(=O)(=O)c3ccc(C)cc3)n2)cc1 | – | – | – | – | · | ·
CC1CCCCC1NC(=O)C1CCN(c2nnnn2-c2ccccc2)CC1 (stereo unspecified) | – | – | – | – | · | ·
O=C(NCc1ccco1)C(=O)Nc1ccc(F)cc1F | – | – | – | – | · | ·
COc1cccc(C(=O)N2CCN(Cc3cc(OC)ccc3OC)CC2)c1 | – | – | – | – | · | ·
Cc1ccc(C2CC(=O)n3nc(N)nc3N2)cc1 (stereo unspecified) | – | – | 5.9 | – | – | –
CC1(C)CC(NC(=S)Nc2ccccc2F)CC(C)(C)N1 | – | – | 8.3 | – | – | –
CCCCCCc1cc2cc(/C(N)=N/NC(=O)c3ccc([N+](=O)[O-])cc3)c(=O)oc2cc1O | – | – | – | – | · | ·
O=C(Nc1ccc(S(=O)(=O)NCc2ccccc2)cc1)N1CCCC1 | – | – | 7.0 | – | – | –
CCCCOc1ccc(C(=O)Nc2sc(C)c(C)c2C#N)cc1 | – | – | 8.3 | – | – | –
CCCOC(=O)c1c(NC(=O)OC)sc2c1CCC(C)C2 (stereo unspecified) | – | – | 6.0 | – | – | –
